# In the OligoGym collection:
# Biological target: ADORA2B
# Experiment: pooled miR-30 sensor sort-seq; sequence = guide strand
# Conditions: shRNA
# Note: reference of the scale not given here.
row,Sequence,sensor-assay potency score (higher = more potent)
1,TTAGAATCCATTCAAGCTGTTG,-0.667
2,TATATTTGTCAATCCTTGGAGC,-0.159
3,TAGCGGAAGTCTCGGTTCCGGT,-1.62
4,TTTGTCAATCCTTGGAGCCTAC,-0.74
5,TTCATTCGTGGTTCCATCCCAG,-0.119
6,TTCACAATGAAAACCAGCCGTG,-0.942
7,TTGAAATATACCATGTAGCTCA,0.0522
8,AAGTGTAGCGGAAGTCTCGGTT,-0.00274
9,TATACCATGTAGCTCATGGGGA,-0.182
10,AAACTTTTATACCTGAGCGGGA,-0.968
11,TTTTCCACCATAAACAAGGCAG,-0.459
12,ATTTTGTGAAAAGTGTAGCGGA,-0.0457
13,TAGAAGTCAGTGCAGAAGCCCA,-0.856

# Biological target: ADRA1D
# Experiment: as above
# Conditions: shRNA
row,Sequence,sensor-assay potency score (higher = more potent)
1,TACCGCAGAAGCGCTCGTCAGG,-1.24
2,TTGGCGCGCAGCTGGGTCGTGG,-1.53
3,TAGGGACACAGCCTCCACCTCT,-1.05
4,TTCACGATGAAATAGTTGGTGA,-0.48
5,TGCTGTAGTCGGCCAATTCGTA,-0.975
6,TAGTTGGTGACGGTCTGCAGGT,-0.977
7,TTGGCCGCTTTCTTCTCACGGG,-0.602
8,TTGCGCTCGGTCATGATGGCTG,-0.179
9,TACCGGTCCACGGAGATGGTGC,-1.15
10,TTCTTCTCACGGGAGAACTTGA,-1.13
11,TGAGAGGATGACAAGCAGGTTA,-0.372
12,TAGTCGGCCAATTCGTAGGCCT,-0.797
13,ATAGTTGGTGACGGTCTGCAGG,-1.13
14,TTCAGCTGCGGGAACAAGGAGC,-0.905
15,TGACAAGCAGGTTACCTGCCAC,-0.511
16,AAGAAGAAAGGGAACCAGCAGA,-0.303
17,TAGAAGGAGCACACGGAGGAGA,-0.379
